Screens: PubChem BioAssay, National Center for Advancing Translational Sciences (NCATS)
Compounds with a hit are over-represented: about 2.8% of the library has one in this group of screens.
PMP22 txn prim = modulates PMP22 transcription in S16 Schwann cells; hit rate 2% among 43,000; Potency, µM (top dose mostly 57.5 µM), hits mostly inhibitors; S16 Pmp22-F2sN Schwann cells, FLuc/NLuc coincidence luminescence, 24 h; AID 1508649; active = clear falling dose curves in both reporters; inconclusive = both reporters move, but less clearly or upward; inactive = either reporter flat; the % is the NLuc reporter signal
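S16(c9) Schwann cells with FLuc/NLuc coincidence reporter in the Pmp22 3' UTR; compounds pin-transferred, 24 h at 37C. Dual-luciferase read: FLuc first, then NLuc after Stop&Glo, each 10 min at room temperature.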
S16 F2sN tox = cytotoxicity in S16 Pmp22-F2sN Schwann cells; S16 Pmp22-F2sN Schwann cells viability, CellTiter-Glo, 24 h; Potency, µM (highest dose often 57.5 µM), hits mostly cytotoxic; hit rate 0.48% among 43,000; AID 1508642; also: nearly all actives have a fitted effect of over 65% in size
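Used to flag compounds lowering reporter output through toxicity, this quantitative HTS measures ATP-based CellTiter-Glo luminescence in S16 Pmp22-F2sN Schwann cells after 24 h compound exposure at 37C.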
PTAP-TSG101 blk = inhibitors of HIV-1 PTAP binding to human TSG101, validation; Q99816; Fluorescence polarization, FITC-PTAP peptide/Tsg101, 20 min; Potency, µM (series often up to 115 µM), usual class: inhibitors; 44,000 tested, under 10 active
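FITC-labeled PTAP peptide (50 nM final) binding to Tsg101 binding domain (10 uM final) read by fluorescence polarization after 20 min at r.t. in HEPES pH 7.5 buffer. Actives by CRC class, <25 µM.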
pS6 MEF inh = reduces mTORC1 signaling in Tsc2 and p53 null MEF cells; Tsc2-/- p53-/- MEF, phospho-rpS6 immunofluorescence/PI, 24 h; Potency, µM (top dose mostly 38.3 µM), usual class: inhibitors; hit rate 0.78% among 44,000; also: nearly all actives have a fitted effect of over 50% in size
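Tsc2-/-, p53-/- mouse embryonic fibroblasts (empty-vector line) exposed to compound 24 hrs at 37 C, fixed, immunostained for phospho-rpS6 and counterstained with propidium iodide. Acumen laser scanning gives % positive cells from Alexa 488/PI ratio, thresholded using 7.5 nM rapamycin; PI count gives viability.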
GALK inh = inhibitors of human galactokinase (GALK); recombinant GALK, Kinase-Glo ATP luminescence, 1 h; 44,000 tested, under 10 active; Potency, µM (series often up to 57.5 µM), hits mostly inhibitors; P51570
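Human GALK (5 nM) was incubated with 35 uM ATP and 100 uM galactose in 20 mM HEPES pH 8.0 with MgCl2, NaCl, DTT and BSA for 1 h at room temperature. Remaining ATP was measured by Kinase-Glo Plus luminescence.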
NLuc saturating = counter-screen for PMP22 expression modulators: NanoLuc inhibition, saturating substrate. hit rate 4% among 690. Secreted NLuc enzyme (filtered S16 cell medium), Nano-Glo luminescence. shares compounds with PMP22 txn prim. Potency, µM (titrated, usually from 57.5 µM), hits mostly inhibitors
NLuc Km counter = counter-screen for PMP22 expression modulators: NanoLuc inhibition at Km. shares compounds with PMP22 txn prim. secreted NLuc enzyme, coelenterazine luminescence, Km conditions. Potency, µM (series often up to 57.5 µM), actives largely listed as inhibitors. hit rate 5% among 690. AID 1508639
FLuc ctr PMP22 = firefly luciferase enzyme inhibition artifact for PMP22 screen | shares compounds with PMP22 txn prim | purified P. pyralis FLuc, luminescence, 10 min | Potency, µM (doses to about 57.5 µM), actives largely listed as inhibitors | 690 tested, under 10 active
Target sequence (P08659 whole entry, looked up): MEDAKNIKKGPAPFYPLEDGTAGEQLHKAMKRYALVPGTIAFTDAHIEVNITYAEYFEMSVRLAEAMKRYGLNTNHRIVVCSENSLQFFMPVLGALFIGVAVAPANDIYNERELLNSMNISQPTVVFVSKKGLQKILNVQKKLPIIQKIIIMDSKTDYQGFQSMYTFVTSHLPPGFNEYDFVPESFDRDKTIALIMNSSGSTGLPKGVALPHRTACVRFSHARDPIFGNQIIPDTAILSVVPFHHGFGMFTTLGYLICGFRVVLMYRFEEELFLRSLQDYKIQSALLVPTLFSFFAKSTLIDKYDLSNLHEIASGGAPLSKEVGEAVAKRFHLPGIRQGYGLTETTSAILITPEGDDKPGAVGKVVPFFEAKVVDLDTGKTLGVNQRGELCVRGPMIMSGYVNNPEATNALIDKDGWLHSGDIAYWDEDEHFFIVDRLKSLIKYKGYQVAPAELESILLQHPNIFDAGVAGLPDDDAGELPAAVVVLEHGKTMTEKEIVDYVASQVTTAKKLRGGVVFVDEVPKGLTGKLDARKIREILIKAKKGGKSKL
S16 F2sN tox cnf = S16 Schwann cell cytotoxicity, confirmatory; shares compounds with PMP22 txn prim; S16 Schwann cells viability, CellTiter-Glo ATP luminescence, 24 h; Potency, µM (series often up to 57.5 µM), hits mostly cytotoxic; hit rate 7% among 690; AID 1508641
PMP22 txn cnf = PMP22 transcription modulation, confirmatory; hit rate 22% among 690; Potency, µM (series often up to 57.5 µM), most hits filed as inhibitors; shares compounds with PMP22 txn prim; S16 Schwann cells Pmp22-F2sN, dual luciferase, 24 h; active = clear falling dose curves in both reporters; inconclusive = both reporters move, but less clearly or upward; inactive = either reporter flat; the % is the FLuc reporter signal
PMP22 HiBiT cnf = confirmation of modulators of rat PMP22 protein expression; S16 Schwann cells Pmp22-HiBiT, luminescence, 48 h; AID 1508647; shares compounds with PMP22 txn prim; 95 tested, under 10 active; Potency, µM (series often up to 27.9 µM), hits mostly inhibitors
Each line names hits and unclear results; the compound was inactive in the other large screens (follow-up assays come after a bar, where shown). Unless noted, calls follow the shape of the dose curve; as a rule, active = well fitted curve in the direction sought with a large enough effect; inconclusive = small, poorly fitted or top-dose-only effect, or another doubt; inactive = no such curve, though single readings can be large; an effect the other way counts as inactive or inconclusive.

Cc1c(Cl)cccc1Nc1sc(C(=O)c2ccccc2)c(N)c1S(=O)(=O)c1ccccc1	none
Cc1cccc(N2C(=O)CS(=O)(=O)C23C(=O)N(Cc2c(F)cccc2Cl)c2ccccc23)c1 (configuration not stated)	none
CCCN1CCN(c2ncnc3sc(C(=O)Nc4ccc(C(C)C)cc4)c(C)c23)CC1	PMP22 txn prim inconclusive, S16 F2sN tox inconclusive, pS6 MEF inh inconclusive
CCc1ccc(N2C(=O)CSC23C(=O)N(Cc2cccc(OC)c2)c2ccccc23)cc1 (configuration not stated)	PMP22 txn prim 13µM, S16 F2sN tox inconclusive | NLuc saturating inactive | NLuc Km counter inactive | FLuc ctr PMP22 inactive | S16 F2sN tox cnf inactive | PMP22 txn cnf inactive
CCc1ccc(OCC(=O)Nc2ccc(Cl)c(-c3nc4cc(C)cc(C)c4o3)c2)cc1	none (no result: PMP22 txn prim, S16 F2sN tox)
Cc1ccc(NC(=O)Cn2c(=O)n(-c3ccc(C)cc3)c(=O)c3ccc(C(=O)NCc4ccccc4Cl)cc32)cc1	PMP22 txn prim 4.5µM, S16 F2sN tox inconclusive | NLuc saturating inactive | NLuc Km counter inactive | FLuc ctr PMP22 inactive | S16 F2sN tox cnf 22µM | PMP22 txn cnf 5.1µM | PMP22 HiBiT cnf inconclusive
Cc1ccc2nc3c(c(Nc4ccc(C)c(C)c4)c2c1)CCC3	PMP22 txn prim 19µM, S16 F2sN tox inconclusive | NLuc saturating inactive | NLuc Km counter inactive | FLuc ctr PMP22 inactive | S16 F2sN tox cnf inactive | PMP22 txn cnf inconclusive
Cc1ccc(S(=O)(=O)Nc2cc3c(cc2N2CCOCC2)n(C)c(=O)n3C)c(C)c1	PMP22 txn prim 15µM, S16 F2sN tox inconclusive | NLuc saturating inactive | NLuc Km counter inactive | FLuc ctr PMP22 inactive | S16 F2sN tox cnf inactive | PMP22 txn cnf inactive
Cc1ccc(S(=O)(=O)Nc2cc3c(cc2N2CCOCC2)n(C)c(=O)n3C)cc1	none (no result: PMP22 txn prim, S16 F2sN tox)
CCN(CC)c1ccc(NC(=O)CCCN2C(=O)C(c3ccccc3)Oc3cccnc32)c(C)c1 (configuration not stated)	PMP22 txn prim 15µM | NLuc saturating inactive | NLuc Km counter inconclusive | FLuc ctr PMP22 inactive | S16 F2sN tox cnf inactive | PMP22 txn cnf inconclusive
COc1cc(OC)cc(C(=O)NCC(c2cccs2)S(=O)(=O)c2ccc(F)c(C)c2)c1 (configuration not stated)	none
COC(=O)c1c(-c2ccc(Cl)cc2)noc1N1CCN(c2cc(C)ccc2C)CC1	PMP22 txn prim 5.6µM, S16 F2sN tox inconclusive, pS6 MEF inh inconclusive | NLuc saturating inactive | NLuc Km counter inactive | FLuc ctr PMP22 inactive | S16 F2sN tox cnf inconclusive | PMP22 txn cnf 17µM | PMP22 HiBiT cnf inconclusive
CCOC(=O)c1cc(NC(=O)c2ccccc2)c(=O)n2c1oc1ccc(Cl)cc12	PMP22 txn prim inconclusive, S16 F2sN tox inconclusive | NLuc saturating inactive | NLuc Km counter inactive | FLuc ctr PMP22 inactive | S16 F2sN tox cnf inactive | PMP22 txn cnf inconclusive
CC(=O)c1ccc(NC(=O)COc2ccccc2-c2nc(C(C)C)no2)cc1	PMP22 txn prim 13µM | NLuc saturating inactive | NLuc Km counter inactive | FLuc ctr PMP22 inactive | S16 F2sN tox cnf inactive | PMP22 txn cnf inactive
COCCCNC(=O)C1CCN(Cc2cc3ccccc3n2Cc2cccc(Cl)c2)CC1	PMP22 txn prim inconclusive, S16 F2sN tox inconclusive
